Shown are actives, neighbours in structure and some others; about 2.1% of the full set was active somewhere.
Abeta rescue = A-beta toxicity reversal in yeast | yeast expressing A-beta42, growth rescue, OD600, 48 h; response scale: 0% DMSO, 100% iron-clioquinol control | Potency, µM (series often up to 46.1 µM), hits mostly activators | actives 0.063% (n = 410,000) | AID 1347071; further: nearly all actives have a fitted effect of over 55% in size
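Yeast growth medium received pinned compounds, then yeast cells expressing toxic A-beta were added; plates incubated at 30 C for 48 hr. Growth read as absorbance at 600 nm, normalized to DMSO and equimolar FeCl3 plus clioquinol controls.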
aSyn rescue = inhibitors of alpha-synuclein toxicity in yeast; Potency, µM (series often up to 46.1 µM), without a hit: at the highest dose growth rescue (activation), hits mostly activators; Yeast expressing alpha-synuclein, growth rescue, BacTiter-Glo, 24 h; actives 0.14% (n = 370,000); further: % of control where 0% means no effect; nearly all actives have a fitted effect of over 65% in size
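Rescue of yeast growth: cells expressing toxic alpha-synuclein, induced in galactose at OD600 0.02, incubated with compound 24 h at 30 C. ATP luminescence quantified growth; inhibitors of toxicity appear as activators.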
TSG101-PTAP inh = blocks PTAP/TSG101 interaction to inhibit HIV-1 budding; Q99816; 340,000 tested, under 10 active; AID 493005; Fluorescence polarization, FITC-PTAP peptide / Tsg101 binding; Potency, µM (doses to about 115 µM), without a hit: at the highest dose activity change, negative = inhibition, actives largely listed as inhibitors; active means well fitted inhibition curve with a large enough effect in the main read-out, with a control signal flat, not every such curve was filed as active; inconclusive means small, poorly fitted or top-dose-only effect, or effect the other way, or a change in a side signal; inactive means no such curve, though single readings can be large or run the other way; further: % of control where 0% means no effect
Target sequence (Q99816 whole entry, looked up): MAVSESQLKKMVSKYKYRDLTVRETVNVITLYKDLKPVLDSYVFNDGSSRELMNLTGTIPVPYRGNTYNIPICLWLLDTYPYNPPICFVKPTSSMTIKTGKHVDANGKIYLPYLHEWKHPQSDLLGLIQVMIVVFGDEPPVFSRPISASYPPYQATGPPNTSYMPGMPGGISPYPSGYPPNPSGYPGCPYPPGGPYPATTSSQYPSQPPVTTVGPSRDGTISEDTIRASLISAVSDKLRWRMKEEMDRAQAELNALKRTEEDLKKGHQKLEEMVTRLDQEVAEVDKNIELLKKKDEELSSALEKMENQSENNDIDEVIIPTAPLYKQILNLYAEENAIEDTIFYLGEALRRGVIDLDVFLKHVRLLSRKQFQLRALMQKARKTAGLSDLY
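Steps: Tsg101 binding domain dispensed (10 uM final), compounds pinned in DMSO, FITC-labeled PTAP-motif peptide added (50 nM final); after 20 min binding at room temperature, polarization measured.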
FUS yeast rescue = rescues growth of FUS-expressing yeast; S. cerevisiae FUS-expressing, growth rescue, OD600, 24 h; actives 0.24% (n = 390,000); Potency, µM (top dose mostly 76.6 µM), actives largely listed as activators; AID 1347120;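 further: plate controls were DMSO vehicle for no effect and reference control for full effect; nearly all actives have a fitted effect of over 55% in size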
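Galactose (2%) drives FUS expression in yeast precultured in raffinose; seeding density OD 0.005. Test compounds incubated 24hr at 30C and 99% humidity before absorbance at 600 nm was measured.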
TDP-43 yeast inh = inhibitors of TDP-43 toxicity in yeast; TDP-43 expressing yeast growth rescue, BacTiter-Glo, 24 h; Potency, µM (series often up to 46.1 µM), for the others: top-dose growth rescue (activation), most hits filed as activators; actives 1.8% (n = 410,000); further: % of control where 0% means no effect; nearly all actives have a fitted effect of over 50% in size
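Growth rescue of TDP-43-toxic yeast measured as ATP luminescence (BacTiter-Glo). Cells grown to mid-log in raffinose, induced in galactose at OD600=0.02, exposed to compound 24 hr at 30 deg C.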
Numbers without * were called inactive; i = inactive; ? = inconclusive; . = no result shown; ! = repeats disagree; [ ] = another dose, or the depositor's remark. Unless noted, the call rests on the fitted dose curve; in most records, active means well fitted curve in the direction sought with a large enough effect; inconclusive means small, poorly fitted or top-dose-only effect, or another doubt; inactive means no such curve, though single readings can be large; an effect the other way counts as inactive or inconclusive. Potency means the concentration at half of the fitted maximal effect.

SMILES | Abeta rescue | aSyn rescue | TSG101-PTAP inh | FUS yeast rescue | TDP-43 yeast inh
CC1C/C(=C/c2cccn2C)C(=O)/C(=C/c2cccn2C)C1 (centres undefined) | i | 5.0% | ? | i | 12.6µM*
CCC(C)NC(=O)CSc1nc2cc3c(cc2c(=O)n1CCCC(=O)NCCc1ccc(OC)c(OC)c1)OCO3 (centres undefined) | i | . | . | i | 12.4%
CC1CC(C)CN(C(C(=O)NC2CCCCC2)c2cc3ccccc3o2)C1 (centres undefined) | i | 1.7% | . | i | -2.3%
COc1cc(CN(C(=O)COc2ccccc2Cl)c2ccccn2)cc(OC)c1OC | i | . | . | i | 6.7%
CC(C)n1ncc2c(C(=O)Nc3cccc(C#N)c3)cc(C3CC3)nc21 | i | 2.0%[1.84 µM] | -2.5% | i | 22.4µM*
c1coc(-c2nnc3n2N=C(c2ccc4ccccc4c2)CS3)c1 | . | . | . | i | .
COc1ccc(CNC2CCCc3ccccc32)c(OC)c1 (centres undefined) | i | -1.1% | 0.9% | i | -8.4%
Cc1c(C(=O)NCc2ccc3c(c2)OCO3)sc(=O)n1Cc1ccc(-c2ccccc2)cc1 | i | -4.0% | . | ? | 23.5%
O=S(=O)(c1cccc(C(F)(F)F)c1)n1c(/C=C/c2ccccc2)nc2ccccc21 | i | . | . | i | -50.1%
Cn1nc(C(=O)N2CCN(c3ccc(F)cc3)CC2)c2c1-c1ccccc1SC2 | i | . | . | i | -12.4%
N#Cc1cn(CCOc2ccc(F)cc2)c2ccccc12 | ? | 27.5% | -5.1% | i | 20µM*
CCC(=O)Nc1ccc(NC(=O)CSc2nnnn2-c2ccc3c(c2)OCCO3)cc1 | i | -7.3% | 1.8% | i | -17.8%
Cc1nc2nc(SCC(=O)Nc3ccccc3Cl)nn2c(C)c1Cc1ccccc1 | i | . | . | ? | ?
Cc1c(NS(C)(=O)=O)cccc1-c1nc2cccnc2s1 | i | -2.5% | -2.5% | i | 12.6%
COc1ccc(-c2csc(C(O)c3ccc(F)c(OC)c3)n2)cc1 (centres undefined) | ? | 17.8µM* | . | ? | 22.4µM*
CCOc1ccc(CNC(=O)c2ccc(Sc3ccc(C)cc3)c(NC(C)=O)c2)cc1OC | i | 4.8% | -2.3% | ? | ?
O=C(NCCc1csc(-c2cccnc2)n1)c1c(F)cccc1F | i | -0.7% | 0.2% | i | 1.1%
CCCOc1ccc(F)cc1-c1cc(C(=O)Nc2ccc(OC)cc2C)[nH]n1 | i | -9.4% | . | i | 25.1µM*
COc1ccc(CNC(=O)C[C@H]2C[C@H](C(=O)N(C(C)C)C(C)C)[C@@]3(C)c4[nH]c5ccc(Cl)cc5c4CCN3C2=O)cc1OC | i | 12.7% | -0.8% | ? | 12.6µM*
COC(=O)c1ccc(C2Nc3ccc(/C(C)=N/NC(=O)C(OC)c4ccccc4)cc3C3C=CCC32)cc1 (centres undefined) | i | 0.8% | -3.6% | 4.47µM* | -0.6%
COC(=O)c1cccc(NC(=O)COc2cccc([N+](=O)[O-])c2)c1 | i | 0.0% | 2.1% | i | 11.2µM*
COc1cc(NC(=O)C(c2ccccc2)c2ccccc2)c(C(=O)O)cc1OC | i | 1.1% | -4.9% | i | 22.4µM*
Cc1ccc(C(=O)O/N=C(\N)c2ccccn2)cc1C | i | -16.9% | 0.6% | i | 10µM*
CCOC(=O)C1=C(C)Nc2nc(=S)[nH]n2C1c1ccc(Cl)cc1 (centres undefined) | i | ? | -9.6% | i | 22.4µM*
O=C(Nc1ccc2[nH]ccc2c1)c1cc(-c2ccc(Cl)cc2)nc2ccccc12 | . | . | . | i | .
SMILES | Abeta rescue | aSyn rescue | TSG101-PTAP inh | FUS yeast rescue | TDP-43 yeast inh
Clc1ccc(OCc2nn3c(C4CCCCC4)nnc3s2)cc1 | i | 25.0% | -1.1% | ? | 20µM*
COc1cc(Cl)c(C)cc1NC(=O)CSC1=NCCS1 | i | 5.6% | -3.6% | i | ?
S=c1[nH]c2ccccc2n1CCOc1ccccc1 | 11.2µM* | 12.8% | 1.1% | i | ?
O=C(COC(=O)CNC(=O)c1ccccc1Cl)NC1CCCC1 | i | -3.8% | -7.1% | i | -33.4%
Cc1ccc(Cl)cc1N1CCN(c2nc3ccc(C(=O)c4ccccc4)cc3n3cnnc23)CC1 | i | . | . | i | 7.1%
O=C(Nc1ccccc1)OCC1CCCO1 (centres undefined) | i | 2.2% | -0.3% | i | 2.5%
CCOC(=O)C1=NNC(C(=O)c2ccc(C)cc2)C1c1ccc(OC)cc1 (centres undefined) | i | 1.8% | -5.2% | i | 20µM*
CC(C)(C)OC(=O)C[C@H]1C/C=C\C[C@@H](CC(=O)N(CCO)Cc2ccccc2)C(=O)N[C@H](Cc2c[nH]c3ccccc23)COC1=O | i | -4.5% | -6.0% | 20µM* | 2.9%
Cc1ccc(-c2nn3c(-c4ccc(C)cc4)nnc3c3ccccc23)cc1 | i | . | . | i | 16.1%
COCc1cc(C)nc2sc3c(c12)NC(c1ccccc1C(=O)O)N(c1cccc(C(F)(F)F)c1)C3=O (centres undefined) | i | . | . | ? | -18.5%
O=C(Oc1c(Cl)cc(Cl)c2cccnc12)c1cccs1 | i | 12.5% | -6.2% | i | ?
O=C(Nc1ccccc1)N1CCN(c2nc3ccccc3s2)CC1 | i | 5.7% | -3.5% | i | 22.4µM*
COC(=O)c1ccccc1NC(=O)CCC(=O)N1CC(C)Oc2ccc(C)cc21 (centres undefined) | i | 3.5% | -4.7% | i | 17.8µM*
CCCCN1C(=O)C(O)(CC(=O)c2ccc(CC)cc2)c2cc(Br)ccc21 (centres undefined) | i | . | . | i | 17.8µM*
N/C(=N\C(=S)Nc1ccccc1)c1ccccc1 | ? | -10.7% | -4.9% | i | ?
CCOc1ccc(NC(=O)C2CCCN(c3ccc(Sc4ccc(C)cc4)nn3)C2)cc1 (centres undefined) | i | . | . | i | 12.1%
CCn1cc(C(=O)NCc2ccc(F)cc2)c(=O)c2cc(S(=O)(=O)N(C)C)ccc21 | i | . | . | i | 5.4%
CSc1ccc(C(=S)N2CCCCCC2)cc1 | ? | -3.2% | -9.2% | i | 11.2µM*
O=C(NCCc1csc(-c2ccccc2)n1)c1c(F)cccc1F | i | -9.5% | -1.0% | i | 20µM*
O=C(Cc1ccccc1)NCCn1ccc2ccccc21 | i | -2.2% | -3.1% | i | ?
COc1ccccc1C(=O)N1CCN(c2cccc(C(F)(F)F)c2)CC1 | i | 3.4% | -4.2% | i | 14.1µM*
COc1ccc(C(=O)NNC(=S)NC(=O)c2cc(-c3ccccc3)nc3ccccc23)cc1 | i | -19.3% | -3.3% | i | ?
C[n+]1ccnc2ccccc21 | . | -6.6% | . | . | .
Cc1ccc(CSC2=Nc3ccccc3C3=NC(CCC(=O)NCCc4ccccc4)C(=O)N23)cc1 (centres undefined) | i | . | . | i | 31.6µM*
Cn1c2nc3ccccc3c-2nc2ccccc21 | i | 15.8µM* | . | i | 20.4%
NC1C(N)C(N)C1N (centres undefined) | . | 1.6% | . | . | .
O=C(Nc1ccc(N2CCN(C(=O)c3ccccc3)CC2)cc1)c1cc([N+](=O)[O-])ccc1N1CCOCC1 | i | 1.3% | 0.1% | 35.5µM* | -8.4%

Source: PubChem
